# Wee1 stabilizer = blocks degradation of human Wee1 kinase; reporter increase, % at 5 µM; hit rate 1.2% among 220,000; AID 1321; HeLa Luc-Wee1K328M stability, luciferase luminescence; 100% = proteasome inhibitor MG132 effect;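 active = activation above the mean of all tested compounds plus 3 SD, set per screening run, cut at about 8.8% in these data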;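 also: cells exposed to compound for 20 h before luminescence read; 0% = DMSO alone and 100% = MG132 at 30 µM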
# Target sequence (P30291 whole entry K328M): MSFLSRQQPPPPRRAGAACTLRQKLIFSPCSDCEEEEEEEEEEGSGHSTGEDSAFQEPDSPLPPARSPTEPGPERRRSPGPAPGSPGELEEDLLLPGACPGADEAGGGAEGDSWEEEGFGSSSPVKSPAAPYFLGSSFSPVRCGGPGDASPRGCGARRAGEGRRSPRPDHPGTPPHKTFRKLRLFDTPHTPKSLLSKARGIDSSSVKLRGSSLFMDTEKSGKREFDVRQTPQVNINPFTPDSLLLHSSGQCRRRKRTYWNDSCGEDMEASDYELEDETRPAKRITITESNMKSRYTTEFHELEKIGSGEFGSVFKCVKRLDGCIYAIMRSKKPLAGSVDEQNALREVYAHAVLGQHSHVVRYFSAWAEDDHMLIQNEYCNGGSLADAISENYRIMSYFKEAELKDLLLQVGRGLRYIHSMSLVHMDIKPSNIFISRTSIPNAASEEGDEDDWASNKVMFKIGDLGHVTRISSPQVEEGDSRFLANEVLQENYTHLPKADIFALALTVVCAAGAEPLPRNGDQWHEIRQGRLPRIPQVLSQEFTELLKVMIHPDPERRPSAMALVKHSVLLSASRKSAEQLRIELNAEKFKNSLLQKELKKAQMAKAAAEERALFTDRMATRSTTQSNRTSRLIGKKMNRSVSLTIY
# DAX1 inh-1 = inhibitors of DAX1 repression of SF-1 activated StAR promoter; HEK293T StAR-luciferase reporter, SF-1/DAX-1 repression relief; AID 652010; inhibition, % at 6.8 µM; hit rate 1.1% among 370,000;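 active = inhibition above the mean over all tested compounds plus 3 SD, cut at about 3.6% in these data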;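 also: 0% = DAX-1 cells with DMSO and 100% = cells lacking DAX-1 with DMSO; higher inhibition means more luminescence from relief of DAX-1 repression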
# hcDAF12 agonist = H. contortus DAF-12 activation, primary screen; HEK293 hcDAF-12 lit1-tk-luc reporter, luminescence; 0% DMSO, 100% Δ7-dafachronic acid; activation, % at 6.8 µM; hit rate 1.4% among 370,000;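 active = activation above the mean of all tested compounds plus 3 SD, cut at about 5.5% in these data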;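 also: 100% = response to 3 µM Δ7-dafachronic acid high control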
# hgDAF-12 ag = hgDAF-12 agonism, primary luciferase screen; HEK293 GAL4-hgDAF12 UAS-luciferase reporter, agonist luminescence; normalized to butyrate control; activation, % at 6.8 µM; hit rate 1.8% among 370,000;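 active = activation above a cutoff set at the mean of all screened compounds plus 3 SD, cut at about 10% in these data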;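 also: 0% = DMSO wells and 100% = sodium butyrate wells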
# ssDAF12 agonist = activators of S. stercoralis DAF-12 nuclear receptor; HEK293 ssDAF-12/GRIP1 lit1-tk-luc reporter, luminescence; % of 3 µM dafachronic acid response; activation, % at 6.8 µM; hit rate 1% among 370,000;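 active = activation above the mean over all tested compounds plus 3 SD, cut at about 0.9% in these data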;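 also: 0% = DMSO-only wells and 100% = 3 µM delta7-dafachronic acid wells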
# DAX1 inh-2 = NR0B1 (DAX1) inhibition; P51843; HEK293 Gal4-DAX1 luciferase reporter, luminescence; inhibition, % at 6.75 µM; hit rate 0.99% among 340,000;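 active = inhibition above the mean over all tested compounds plus 3 SD, cut at about 4.2% in these data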;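 also: 0% = DAX1-transfected cells with DMSO and 100% = empty-vector control cells with DMSO; inhibition shows as a rise in luminescence from relieved DAX1 repression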
# hgDAF12 conf = hgDAF-12 agonism, confirmation assay | shares compounds with hgDAF-12 ag | HEK293 GAL4-hgDAF12 luciferase reporter, agonist mode; percent of butyrate response | activation, % at 6.8 µM | hit rate 80% among 3,300 | AID 743050;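 active = mean activation over triplicate wells above the hit cutoff derived from the earlier primary screen, cut at about 11% in these data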;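 also: 0% = DMSO low control and 100% = 2 mM sodium butyrate high control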
# LXR ag 2 = counter-screen for DAF-12 agonists: agonists of human LXR-beta. HEK293 Gal4-LXR luciferase reporter, 24 h. 3,300 tested, under 10 active. activation, % at 6.8 µM. shares compounds with hgDAF-12 ag. AID 743051;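 active = mean activation of the triplicate above a set limit carried over from the primary screen, none filed active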
# * = called active by the depositor; x = no result shown. Hits are enriched below; roughly 4.6% of the tested compounds scored in any of these assays.
SMILES,Wee1 stabilizer,DAX1 inh-1,hcDAF12 agonist,hgDAF-12 ag,ssDAF12 agonist,DAX1 inh-2,hgDAF12 conf,LXR ag 2
Cc1cc(C(=O)Nc2ccc3c(c2)CCC3)ccc1[N+](=O)[O-],x,1,2,14*,0,x,17*,1
COc1cc(/C=C2\SC(=S)N(Nc3ccccc3)C2=O)ccc1O,1,2,5,14*,-1,1,15*,1
COC(=O)[C@]12C[C@H](CC(=O)NCc3ccccc3)C(=O)N(Cc3ccco3)C1=C[C@H](COCc1ccccc1)O[C@@H]2C,x,-1,0,2,0,x,x,x
COc1ccc(/C=C/c2nnc(NC(C)=O)s2)cc1,5,3,5,14*,0,2,16*,1
O=C(N/C=C/c1ccccc1)c1ccccc1,x,3,4,15*,1,2,16*,1
O=S1(=O)c2c(cccc2N2CCSCC2)Oc2ccccc2CN1Cc1cn(Cc2ccc(C(F)(F)F)cc2)nn1,x,-2,-1,-1,0,x,x,x
CC(C)(C)S(=O)N1C[C@H]2CC(=O)C(CCO)=C2[C@@H]1CCO (some centres undefined),x,2,-1,1,0,x,x,x
OC(C1=CC(=Cc2ccncc2)c2ccccc21)c1ccncc1 (centres undefined),x,-3,-1,-2,-1,-1,x,x
O=C(NN=C1C2CC3CC1CC(Cl)(C3)C2)c1cccs1,1,4.0*,6.3*,27*,0,5.0*,2,0
Fc1ccc(-c2nc3ccccc3[nH]2)cc1,2,3,3,18*,-1,1,12*,1
O=C(CSc1nnc(-c2cccs2)n1Cc1ccco1)Nc1ccc(OCc2ccccc2)cc1,x,-1,-1,2,-1,x,x,x
CCN(CC)c1ccc(C(=O)NN)cc1,-1,-2,-1,2,-1,0,x,x
CN(Cc1ccccc1)C(=O)c1ncn2c1c(=O)[nH]c1cccnc12,x,-1,-3,-3,-1,-1,x,x
CCNc1nc(NCC)nc(N/N=C/c2ccc(N(C)C)cc2)n1,-1,0,-2,0,-1,-1,x,x
C(=N\NC1=Nc2cccc3cccc1c23)/c1cccnc1,0,0,5,16*,0,2,11*,0
CCOC(=O)/C=C1/SCC(=O)N1CC(=O)c1ccc[nH]1,x,-1,2,-1,-1,1,x,x
NC(=O)c1cc(N)ccc1N1CCCCC1,-4,-1,0,22*,-2,x,1,0
CCCCSc1nc2c(cnn2-c2ccccc2)c(=O)n1N,2,3,3,19*,-1,1,14*,1
NC1=NC(=O)C(=Cc2ccccc2)S1,x,0,0,3,-1,0,x,x
COc1ccc(NS(=O)(=O)c2ccc(C)c(C(=O)NCC(c3ccco3)N3CCCCC3)c2)cc1 (centres undefined),x,0,-2,0,-1,-1,x,x
OC(c1ccccc1)c1nc(/C=C/c2ccccc2)cs1 (centres undefined),x,3,5,16*,-1,x,11*,0
O=S1(=O)c2ccc(Br)cc2OC[C@@H](Cc2ccccc2)N1Cc1cn(CC2CCCCC2)nn1,x,1,-2,-4,-1,x,x,x
COc1ccc(CNC2CCC23CCC(c2ccccc2)CC3)cc1OC (centres undefined),x,x,-3,0,-1,x,x,x
O=C(/C=C/c1ccccc1)COC(=O)c1ccccc1,x,0,-1,2,-1,0,x,x
O=C(Nc1nc(-c2ccccc2)cs1)NC1CCCCC1,-1,1,-1,4,-2,0,x,x
SMILES,Wee1 stabilizer,DAX1 inh-1,hcDAF12 agonist,hgDAF-12 ag,ssDAF12 agonist,DAX1 inh-2,hgDAF12 conf,LXR ag 2
O=C(Nc1cnc2ccccn2c1=O)c1ccc(Cl)cc1Cl,6,4.4*,5,16*,0,0,5,0
O=C(Nc1cccc2ccccc12)OCc1ccccc1,x,1,3,17*,0,1,6,0
O=C1CCCC(O)=C1N=Nc1ccc2c(c1)OCO2,2,0,5.9*,14*,-1,3,9,1
COc1ccc(-c2ccc(C(=O)Nc3ccc(Cl)cc3)c3occc23)c(C)c1,x,2,0,18*,-1,x,8,0
Cc1ccccc1C(=O)O/N=C(\N)c1ccncc1,-1,2,3,15*,0,1,13*,1
O=C(Nc1cccc(F)c1)Nc1cnccn1,x,0,1,-1,-1,0,x,x
Cc1cc(C(=O)N/N=C/c2c[nH]c3ccccc23)c(C)o1,-3,1,3,8,1,1,x,x
N=c1oc2ccccc2cc1C(=O)NC1CCCCCC1,x,2,2,14*,0,0,14*,1
C[C@H](CO)N1C[C@H](C)[C@@H](CN(C)S(C)(=O)=O)Oc2c(NC(=O)Nc3ccccc3)cccc2C1=O,x,0,0,1,-1,1,x,x
CCC12CCC3c4ccc(O)cc4CCC3C1CC(O)C2O (centres undefined),x,-2,-1,-1,-1,1,x,x
COc1ccc(C)cc1NC(=O)COC(=O)c1c(-c2ccccc2)noc1C,x,-1,-2,-1,-2,-2,x,x
Cc1nnc(CN(C)C(=O)c2cc(COc3ccc(C)c(C)c3)on2)o1,x,0,1,3,-1,2,x,x
CS(=O)(=O)Nc1cccc(NC(=O)C2Cc3c(-c4cccc(F)c4)ccnc3O2)c1 (centres undefined),x,-5,-2,7,-1,x,x,x
CC(C)(CC1(C)NC(=O)NC1=O)OCc1ccccc1 (centres undefined),x,-1,-1,-2,-1,0,x,x
O=C(O)c1ccccc1C(=O)Nc1ccc(-c2csc(-c3ccccc3)n2)cc1,0,0,1,16*,-1,1,6,0
Cc1cccc(Nc2nc3ccccc3s2)c1C,4,3,5,21*,1.3*,1,20*,1
O=C(O)c1ccc(N/N=C/c2ccc3c(c2)OCO3)cc1,-6,0,-1,-5,-2,x,x,x
CCC(=O)Nc1cc2c(cc1Cl)-c1ccccc1C2,x,3,5.8*,18*,0,1,17*,0
Fc1ccc(OCc2nc(-c3cccs3)no2)cc1,3,3,3,16*,0,3,12*,0
O=C(CSc1nnc2ccccn12)NNC(=O)c1ccccc1F,x,0,-1,-1,-1,1,x,x
COc1ccc(N2CCN(c3nc4ccccc4n3CC(=O)c3ccccc3)CC2)cc1,5,-1,-2,-3,-2,-2,x,x
